The compounds below were run against Calmodulin-1 (Homo sapiens) (UniProt P0DP23) (assay: calcium-bound CALM1 binders on microarrays, profiling panel, artefact control for SMM control-protein annotation, biochemical, small-molecule microarray, Cy5-labelled CALM1, plus calcium (AID 1112;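 note: score merges spot fluorescence with signal to noise from triplicate slides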)). Conditions: Cy5-CALM1 binding fluorescence, higher = more signal.
[N-]=[N+]=Nc1ccccc1C[C@]1(C(=O)O)N=C(c2ccc(OCCCO)cc2)O[C@H]1c1ccccc1 was tested, and the composite z-score was 0.943.
Compound CN1C(=O)[C@@]2(Cc3ccccc3)N=C(c3ccc(OCCCO)cc3)O[C@H]2c2ccccc21 has a composite z-score of 0.458.
With NC(=O)[C@@H]1[C@H]2C(=O)O[C@H](c3ccccc3)[C@H](c3ccccc3)N2[C@H](c2ccc(OCCO)cc2)[C@@]12C(=O)Nc1ccc(C#CCCO)cc12 the composite z-score was 0.209.
In the case of Cc1ccc(S[C@]2(C(=O)NC(C)C)CC(=O)N(Cc3ccccc3Cl)[C@@H]2c2ccc(CO)cc2)cc1, the composite z-score was 0.214.
Work on CC(C)=CCCC(C)=CC(O)C1C=CC2C(=O)N(c3ccccc3)C(=O)C2N1Nc1ccccc1F (stereo not given) yielded a composite z-score of -0.132.
With COc1cc2c(cc1OC)CN(C(=O)[C@@H]1[C@H]3C(=O)O[C@H](c4ccccc4)[C@H](c4ccccc4)N3[C@H](c3ccc(O)cc3)[C@@]13C(=O)Nc1ccc(C#CCCO)cc13)CC2 the composite z-score was -0.224.
With COc1cc(NN2C(C(O)C3CCCCC3)C=CC3C(=O)N(C)C(=O)C32)cc(OC)c1OC (stereo not given) the composite z-score was 0.964.
For CC(C)C(CO)N1C(=O)[C@@H]2[C@H]3C(=O)OCC=C[C@H]3OC23C=CCN(C(C)(C)C)C(=O)[C@@H]13 (stereo not given in full), the composite z-score was -1.43.
With COC(=O)[C@@]1(Cc2ccc(OC)cc2)[C@H]2c3cc(C(=O)N4CCCC4)n(Cc4ccc(S(C)(=O)=O)cc4)c3C[C@H]2CN1C(=O)c1ccccc1 the composite z-score was 0.955.
With CCCNC(=O)[C@@]1(Sc2ccc(C)cc2)CC(=O)N(C2CCCCC2)[C@@H]1c1ccc(CO)cc1I the composite z-score was 0.86.
CO[C@H]1O[C@H](CO)[C@@H](OC(=O)Nc2ccc(C#N)cc2)[C@@H]2OC(=O)[C@H](Cc3cccc(Br)c3)C/C=C/C[C@@H](Cc3cccc(Br)c3)C(=O)O[C@@H]12 showed a composite z-score of -0.121.
In the case of COCCOC(=O)N1C(=O)[C@@]2(c3cc(C#CC4(O)CCCCCC4)ccc31)[C@H](C(=O)N1CCN(c3ncccn3)CC1)[C@H]1C(=O)O[C@H](c3ccccc3)[C@H](c3ccccc3)N1[C@@H]2c1ccccc1OCCO, the composite z-score was 0.0618.
CCCC=C(CCC)[C@@H](NC(=O)CCc1ccccc1)c1ccc(C(F)(F)F)cc1 gave a composite z-score of 1.03.
Work on CC(C)[C@H]1NC(=O)[C@@]23C(=O)N[C@@H](Cc4ccccc4)C2[C@H](C)[C@@]2(C)O[C@H]2C3/C=C/CCC/C=C/CNC(=O)[C@H](Cc2ccccc2)NC1=O (stereo not given in full) yielded a composite z-score of -0.806.
In the case of CCCCNC(=O)c1ccc(C#C[Si](C(C)C)(C(C)C)C(C)C)c(OC(C)=O)c1, the composite z-score was -0.48.
In the case of C=C(/C(=C/C[C@H](OC(=O)c1ccncc1)c1ccccc1OCCO)c1cnc2ccccc2c1)C(C)C, the composite z-score was -0.558.
With COc1cc(NN2C(C(O)c3cc(OC)c(OC)c(OC)c3)C=CC3C(=O)N(c4ccccc4)C(=O)C32)cc(OC)c1OC (stereo not given) the composite z-score was 0.986.
In the case of COC(=O)[C@@]1(Cc2ccccc2)[C@H]2c3cc(C(=O)N4CCCC4)n(CCSCCO)c3C[C@H]2CN1C(=O)c1ccccc1, the composite z-score was 1.29.
In the case of COCCOC(=O)N1C(=O)[C@@]2(c3cc(C#Cc4ccc(OC)cc4)ccc31)[C@H](c1ccc(OCCO)cc1)N1[C@H](c3ccccc3)[C@H](c3ccccc3)OC(=O)[C@H]1[C@@H]2C(=O)Nc1nc2ccccc2s1, the composite z-score was 0.487.
For COCCOC(=O)N1C(=O)[C@@]2(c3cc(C#CCC(C(=O)OC)C(=O)OC)ccc31)[C@H](c1ccc(O)cc1)N1[C@H](c3ccccc3)[C@H](c3ccccc3)OC(=O)[C@H]1[C@@H]2C(=O)NC[C@H](O)c1ccccc1, the composite z-score was 0.67.
CCCCCCCCCCC(O)C1C=CC2C(=O)N(c3ccccc3)C(=O)C2N1Nc1ccccc1F (stereo not given) gave a composite z-score of 1.07.
Compound COc1ccc(C(O)C2C=CC3C(=O)N(c4ccccc4)C(=O)C3N2Nc2ccc(C(C)C)cc2)c2ccccc12 (stereo not given) has a composite z-score of 0.922.
With O=C1C2C=CC(C(O)c3cc(C(F)(F)F)cc(C(F)(F)F)c3)N(Nc3ccccc3F)C2C(=O)N1c1ccccc1 (stereo not given) the composite z-score was 0.681.
With C=C(CCCC)C(=O)CC[C@@H](OC(=O)c1cccnc1)c1ccc(OCCO)cc1 the composite z-score was -0.684.
C=C(/C(=C/C[C@@H](OC(=O)c1ccncc1)c1cccc(OCCO)c1)c1cnc2ccccc2c1)C(C)C gave a composite z-score of 0.11.
Compound CC(C)CNC(=O)[C@@]1(c2ccc([N+](=O)[O-])cc2)CC(=O)N(C2CCCCC2)[C@@H]1c1ccc(CO)cc1 has a composite z-score of -0.151.
Work on C[C@]1(C(=O)O)c2ccccc2C(=O)N(Cc2ccc(OC(F)(F)F)cc2)[C@H]1c1ccc(CO)cc1 yielded a composite z-score of 0.714.
With C=C(COC)C(=O)CC[C@H](OC(=O)c1cccnc1)c1ccc(CO)o1 the composite z-score was -0.875.
COCCOC(=O)N1C(=O)[C@@]2(c3cc(C#CCC(C(=O)OC)C(=O)OC)ccc31)[C@H](C(=O)NC[C@H](O)c1ccccc1)[C@H]1C(=O)O[C@H](c3ccccc3)[C@H](c3ccccc3)N1[C@@H]2c1ccc(O)cc1 gave a composite z-score of 0.247.
Cc1cccc([C@H]2C[C@H]3C(Br)=C[C@@H]2C(=O)[C@]32CO2)c1 gave a composite z-score of -0.41.
Compound C=CCC(OC(C)=O)[C@@H]1[C@@H](N(Cc2ccc(-c3cccc(C(F)(F)F)c3)o2)C(=O)c2cccc3ccccc23)c2cc(OCCCO)ccc2N1C(=O)Cc1ccc(OC)cc1 (stereo not given in full) has a composite z-score of -0.738.
CC(C)C[C@@H]1NC(=O)[C@@]23C(=O)N[C@@H](Cc4ccccc4)C2[C@H](C)[C@@]2(C)O[C@H]2C3/C=C/C/C=C\CNC(=O)[C@@H](C)NC1=O (stereo not given in full) was tested, and the composite z-score was -1.19.
With CCOC(=O)C1=CCN(S(=O)(=O)c2ccc(C)cc2)C1c1ccccc1 (stereo not given) the composite z-score was -0.197.
Work on COCCOC(=O)N1C(=O)[C@@]2(c3ccccc31)[C@H](c1ccccc1OCCO)N1[C@H](c3ccccc3)[C@H](c3ccccc3)OC(=O)[C@H]1[C@@H]2C(N)=O yielded a composite z-score of 0.208.
Compound C=C(COC)C(=O)CC[C@@H](OC(=O)c1cccnc1)c1ccccc1OCCO has a composite z-score of -0.497.
